Tg IFNy HTS – inhibitors of Toxoplasma gondii growth with IFN-gamma | Toxoplasma gondii growth in IFN-gamma-treated host cells; active compounds read low | activity change, negative = inhibition, % (test concentration not listed) | hit rate 3.8% among 69,000 | AID 1259416; in the data active = activity change below about -70%, passing the limit was not always enough;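 also: host cells are HeLa cells infected with Toxoplasma gondii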
A number is an active result; n = inactive; ! = repeats disagree. Only a selection was taken, and hits are over-represented in it overall.

SMILES	Tg IFNy HTS
Nc1cnc(-c2ccc(-c3ccn[nH]3)cc2)cn1	n
Cc1nc(-c2ccc(Cl)cc2)sc1CCNC(=O)c1ccc(F)c(F)c1	-76.8
COc1ccc(-c2nc(Cn3ccn4nc(-c5ccc(Cl)cc5)cc4c3=O)c(C)o2)cc1	n
Cc1ccc(Cl)cc1N1CCN(C(=O)c2csc(C(=O)NC3CC3)n2)CC1	n
Cc1nc2ncccn2c1C(=O)N1[C@@H]2CC[C@H]1CNC(=O)C2	n
O=C(c1cnc2ccccc2c1)N1CCC2(CC(=O)N(c3ccc(F)cc3)C2)C1 (centres undefined)	n
CC(C)CN1C(=O)CCc2cc(NS(=O)(=O)c3ccccc3)ccc21	n
Cc1noc(C)c1S(=O)(=O)N1CCCC(C(=O)Nc2nc(C(C)C)cs2)C1 (centres undefined)	n
OCCNc1c2c(nc3nc4ccccc4n13)CCC2	n
Cc1cccc(N2CC3(CCN(C(=O)c4cnc5ccccc5c4)C3)CC2=O)c1 (centres undefined)	n
O=C(c1ccccc1)N1CC[C@@H]2Oc3ccccc3S(=O)(=O)N(CC3CC3)[C@@H]2CC1	n
CCCc1nc(C(=O)N2CC(c3ccncc3)C2)cs1	n
CCCCCC(=O)O[C@]1(C(C)=O)CCC2C3CCC4=CC(=O)CC[C@]4(C)C3CC[C@@]21C (some centres undefined)	-80.7
CC(C)C(=O)c1cc(-c2cn(C(C)C)cn2)n2ccccc12	n
COc1ccc(Cl)cc1Nc1nc(C)cc(C)c1C#N	-79.1
CC(C)C(=O)c1cc(-c2csc(-c3cnccn3)n2)n2ccccc12	n
CCN1C(=O)CCc2cc(NS(=O)(=O)c3cccc(C)c3)ccc21	n
Cc1ccccc1NC(=O)CC(=O)NCCc1ccccc1Cl	n
CCOc1ccc(Nc2nc(-c3nnc(-c4cccc(C)c4)o3)nc3ccccc23)cc1	n
Cc1cc2nc3ccccc3c(=O)n2c(SCc2ccc(Cl)cc2Cl)n1	n
CCCC(=O)NCCc1sc(-c2ccc(F)cc2)nc1C	n
CCOC(=O)c1ccc2c(c1)N(Cc1nc(-c3ccccc3)oc1C)C(=O)c1ccccc1S2	n
O=C(NCc1nc2ccccc2c(=O)[nH]1)C1CC2(CCNCC2)CN1 (centres undefined)	n
Cc1ccc(S(=O)(=O)N2CCC3(CC(C(=O)NCC(C)C)=NO3)C2)cc1 (centres undefined)	n
Cc1cccc(CN2CCN(C(=O)c3cn(CCN)nn3)C(C)C2=O)c1 (centres undefined)	n
SMILES	Tg IFNy HTS
CCOc1ccc(CNC(=O)Cn2ncc3c(N4CCCC4)ncnc32)cc1OCC	n
Cc1ccc(-c2coc(-c3ccc(NC(=O)Nc4cccc(Cl)c4)cc3)n2)cc1	n
O=S1(=O)c2ccccc2O[C@H]2CCN(Cc3ccc(Cl)cc3)CC[C@H]2N1CC1CC1	-89
O=C(Nc1cccc(Cl)c1)N[C@H]1CC[C@H](CCn2cc(Cc3ccccc3)nn2)O[C@H]1CO	n
CCOC(=O)c1ccc(NC(=O)NCC(c2cccnc2)c2cn(C)c3ccccc23)cc1 (centres undefined)	n
CC(C)(O)C#Cc1ccc(-c2nccn2CCc2cnc[nH]2)s1	n
CO[C@H]1CN(C)C(=O)c2cc(NC(=O)c3cnccn3)ccc2OC[C@@H](C)NC[C@H]1C	n
CN(C)C(=O)c1ccc(-c2cccc(-c3nc(C(=O)NC4CCCCC4)cc4c3[C@H](CCO)N([S@@](=O)C(C)(C)C)C4)c2)cc1	n
Cc1nc(CN2C3(CCN(C(=O)c4ccccc4)C3)c3ccccc3S2(=O)=O)cs1 (centres undefined)	n
COc1ccc(CCC(=O)N2CCCC([C@@H]3C[C@H](C(F)(F)F)n4ncnc4N3)C2)cc1 (some centres undefined)	n
CCn1cnnc1CCNS(=O)(=O)NCc1ccccc1	n
O=C(NC1CC1)N1CCOC2(CCCN(c3cccc(F)c3)C2)C1 (centres undefined)	n
Cc1cc(C(=O)Nc2ccc(N3CCOCC3)cc2)nn1C	n
O=C(Nc1sc(NC(=O)c2cccs2)nc1-c1cccs1)c1ccccc1	n
Cc1ccc(Nc2nc(C(=O)NCc3ccc(N(C)C)cc3)nc3ccccc23)cc1	n
Cc1cccc(-c2nnn3c2COC(CNCc2nccs2)C3)c1 (centres undefined)	n
Cc1oc(C2CCN(C(=O)Nc3ccccc3F)CC2)nc1C(=O)N(C)C	n
O=C(NCCc1csc(-c2ccc(Cl)cc2)n1)c1ccccc1C(F)(F)F	n
Cc1cc(C)n(CC(C)C(=O)NC(Cc2cccs2)c2nccs2)n1 (centres undefined)	n
C=CCN1CCN(C)C(=O)C12CCN(C(=O)c1cc(C)[nH]n1)C2 (centres undefined)	n
COc1ccc(S(=O)(=O)Nc2ccc3c(c2)C(=O)N([C@@H](C)CO)C[C@@H](C)[C@H](CN(C)Cc2ccc(C(F)(F)F)cc2)OCCCC[C@H](C)O3)cc1	-90.3
CS(=O)(=O)NCCc1csc(-c2ccc(F)cc2)n1	n
CN(C)CCN(Cc1cccs1)S(=O)(=O)c1ccc2[nH]c(=O)ccc2c1	n
Cc1cccc(CNC(=O)c2sc(CC(=O)N3CCSCC3)nc2C)c1	n
O=c1ccc2cc3ccoc3cc2o1	n
SMILES	Tg IFNy HTS
Cc1ccccc1C(NC(=O)c1cnc(C(C)(C)C)nc1)c1ccncc1 (centres undefined)	n
COc1ccc(S(=O)(=O)N2CCC3(CC2)Nc2ccccc2-n2cccc23)cc1Cl	n
CCCCCOc1ccc(C(O)C(CN2CCCC2)c2ccccc2)cc1 (centres undefined)	-91
COc1ccccc1NC(=O)CSc1nc2ccccc2n1CC(=O)N1CCOCC1	n
Cc1ccc(-c2nnc(-c3nc(NC(C)c4ccccc4)c4ccccc4n3)o2)cc1 (centres undefined)	n
CCOc1ccc(S(=O)(=O)Nc2ccc3c(c2)CCC(=O)N3CC(C)C)cc1	n
Cc1ccc2c(=O)c3ccccc3n(CCCN)c2c1C	-87!
Cc1nc(C(=O)Nc2cccc(CCc3ccncc3)c2)cc(=O)[nH]1	n
COc1cccc(S(=O)(=O)Nc2ccc3c(c2)C(=O)N(C)C[C@@H](OC)[C@H](C)CN(Cc2ccccc2F)[C@H](C)CO3)c1	-97.2
Cc1ccc(NC(=O)CN2CCC3(CC2)N=C(c2cccc(F)c2)C(=O)N3)cc1C	n
O=S(=O)(c1ccc2ccccc2c1)N1CCC(O)(c2cccc(C(F)(F)F)c2)CC1	n
O=C(c1cccnc1)N1CCc2c([nH]c3ccccc23)C1c1ccc(Cl)cc1 (centres undefined)	-113.6
COc1ccc(C(=O)NCCc2sc(-c3ccc(F)cc3)nc2C)c(OC)c1	-86.9
COc1cccc(-n2c(=O)c(C(=O)Nc3ccccc3Cl)c(O)c3cccnc32)c1	n
CC1c2ncc(COCC3CC3)n2CCN1C (centres undefined)	n
CC(C)Sc1ccccc1C(=O)NCc1ccccn1	n
Cc1cc(C)n(Cc2nc(-c3ccc(NC(=O)COc4ccccc4)cc3)oc2C)n1	n
OC1(C(F)(F)F)CC(/C=C/c2ccc3c(c2)OCO3)=NN1 (centres undefined)	-86.4
O=C1CC(c2cccc(Br)c2)c2cc3c(cc2N1)CCC3 (centres undefined)	-83.1
